Results on seven compounds are retold here after PubChem BioAssay (Tox21).

Several values for one entry are separate records, joined by “and”; a condition that tells them apart may be missing. Equal entries are not always repeated. Records with an inconclusive call do not appear. Where a structure was tested more than once in an assay, its records may differ in their call. Activity calls are given as the source filed them. Unless noted, calls come from the whole dose curve; as a rule, active = well fitted curve in the direction sought with a large enough effect in the repeat runs; inconclusive = weak or mixed curves; inactive = no such curve, though single readings can be large; an effect the other way counts as inactive or inconclusive.

A short description of test [1]: qHTS assay to identify small molecule antagonists of the estrogen related receptor (ERR) signaling pathway from Tox21 library - cell viability counter screen (AID 1224834). Note: nearly all actives have a fitted effect of over 30% in size. Note: potency is the fitted concentration of half-maximal effect. In short, it runs like this:
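Cytotoxicity of test substances is gauged in the same ERR cells used for the antagonist screen, after 17.5 h of compound treatment at 37 C, by CellTiter-Fluor fluorescence measured after 30 min.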

In test [2] the target is Luciferin 4-monooxygenase (Photinus pyralis) (UniProt P08659). In words: qHTS assay to identify small molecule inhibitors of firefly luciferase (AID 1224835). Note: nearly all actives have a fitted effect of over 25% in size. In short, it runs like this: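 Biochemical qHTS: compounds run as interplate titrations against purified firefly enzyme, with D-luciferin and ATP each at its KM concentration. Light output recorded by CCD imaging.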

Test [3] can be described thus: qHTS assay to identify small molecule agonists of the constitutive androstane receptor (CAR) signaling pathway - cell viability counter screen (AID 1224836). Note: nearly all actives have a fitted effect of over 45% in size. Note: potency is the fitted concentration of half-maximal effect. In short, it runs like this:
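Double-stable HepG2 hepatoma cells (hCAR plus CYP2B6-2.2kb) are treated for 23 h at 37 C with test compounds in 15-point concentration series. PK11195 at 0.75 uM final is co-added. Cell viability is quantified by CellTiter-Fluor.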
On the technique in general: qHTS replaces the single test concentration by a dilution series.

Test [4] is described as follows: qHTS assay to identify small molecule antagonists of the constitutive androstane receptor (CAR) signaling pathway - cell viability counter screen (AID 1224837). Note: nearly all actives have a fitted effect of over 45% in size. In short, it runs like this:
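Multiplexed cytotoxicity read-out for the CAR antagonist screen: double-stable HepG2-CYP2B6-hCAR cells co-treated with 50 nM CITCO (final) and compound over 15 concentrations, incubated 23 hr, then assessed by CellTiter-Fluor fluorescence.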

Test [5] is described as follows: qHTS assay to identify small molecule antagonists of the estrogen related receptor signaling pathway with the pleiotropic PPARgamma coactivator (PGC) from Tox21 10K library - cell viability counter screen (AID 1224840; active = well fitted cell-killing curve with a large enough effect in the repeat runs, not every such curve was filed as active; note: nearly all actives have a fitted effect of over 40% in size; note: potency is the fitted concentration of half-maximal effect). In short, it runs like this:
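Step one, plate 2,000 PGC/ERR cells per well; step two, incubate 6 h at 37 C/5% CO2; step three, pin-transfer compounds; step four, incubate 17.5 h; step five, add CellTiter-Fluor and read fluorescence after 30 min.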

Test [6] is described as follows: qHTS assay to identify small molecule antagonists of the estrogen related receptor signaling pathway with the pleiotropic PPARgamma coactivator (PGC) from Tox21 10K library (AID 1224841; call rule not given here; note: actives are mostly falling curves and most rising ones were filed inactive; nearly all actives have a fitted effect of over 50% in size; note: potency is the fitted concentration of half-maximal effect). In short, it runs like this: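 Antagonism in this quantitative HTS is taken from loss of luciferase signal in PGC/ERR cells. Cells (2,000/well) are treated with compounds in DMSO after a 6 h settling period and read by One-Glo luminescence after 18 h.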

Test [7] is described as follows: qHTS assay to identify small molecule agonists of H2AX (AID 1224845; active = well fitted activation curve with a large enough effect in the signal ratio in the repeat runs, not every such curve was filed as active; the % refers to the signal ratio). In short, it runs like this:
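Wild-type CHO-K1 cells, plated overnight, exposed 3hr at 37C to 15 concentrations (0.76% DMSO final). Lysed, then HTRF anti-pH2AX (S139) cryptate and anti-H2AX-d2 antibodies, 24 hr room temperature; 665/620 nm emission read.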

A short description of test [8]: qHTS assay to identify small molecule agonists of the hypoxia (HIF-1) signaling pathway (AID 1224846; active = well fitted activation curve with a large enough effect in the signal ratio in the repeat runs, not every such curve was filed as active; the % refers to the signal ratio). The method in brief:
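Steps: seed ME-180 HRE-bla cells (2,000/well, 0.5% dialyzed FBS); incubate 5 hrs at 37C; pin-transfer compounds or DMSO; incubate 17 hrs; add LiveBLAzer B/G substrate CCF4-AM; measure reporter activation by FRET.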

The nature of test [9]: qHTS assay to identify small molecule agonists of H2AX - cell viability counter screen (AID 1224847; calls by dose curve; note: nearly all actives have a fitted effect of over 30% in size; note: potency is the fitted concentration of half-maximal effect). The method in brief: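 For this counter screen, overnight-attached CHO-K1 cells received test compounds (15 concentrations, 0.76% DMSO final); 3 hr later at 37C, CellTiter-Glo reagent was added and luminescence recorded after 30 min at room temperature.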
Test [10] is described as follows: qHTS assay to identify small molecule antagonists of the estrogen related receptor (ERR) signaling pathway from Tox21 library (AID 1224848). Note: nearly all actives have a fitted effect of over 50% in size. Note: potency is the fitted concentration of half-maximal effect. In short, it runs like this:
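Luminescent reporter read-out (ONE-Glo) from NTP's ERR cell line after 18 h treatment at 37 C with DMSO-dissolved Tox21 compounds; cells pre-plated 6 h beforehand at 2,000 per well.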

Test [11] in a line: qHTS assay to identify small molecule agonists of the estrogen related receptor (ERR) signaling pathway from Tox21 library (AID 1224849; calls by dose curve; note: nearly all actives have a fitted effect of over 15% in size). As to conditions: ERR reporter cell line, ONE-Glo luciferase, 18 h. The method in brief:
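Agonist signal is luciferase luminescence from an ERR reporter cell line treated 18 h at 37 C with DMSO-dissolved compounds, read 30 min after ONE-Glo addition at room temperature.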

The nature of test [12]: qHTS RealTime-Glo MT Cell Viability Assay in HepG2 cells - 24 hour (AID 1224867). Note: nearly all actives have a fitted effect of over 50% in size. Note: potency is the fitted concentration of half-maximal effect. The method in brief: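 Viability was tracked continuously by NanoLuc luminescence from prosubstrate reduced by living HepG2 cells, at successive time points over 40 h of compound exposure. Cells with reagent were preincubated 5 h at 37 °C before compound addition.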
Test [13] in a line: qHTS RealTime-Glo MT Cell Viability Assay in HEK293 cells - 32 hour (AID 1224868). Note: nearly all actives have a fitted effect of over 50% in size. Note: potency is the fitted concentration of half-maximal effect. In short, it runs like this:
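Viability tracked continuously by luminescence as live cells reduce a prosubstrate for NanoLuc; HEK293 cells preincubated 5 h, compound-treated at 37 C, and read at 0, 8, 16, 24, 32 and 40 h.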

Test [14] in a line: A CellTox Green Cytotoxicity Assay to monitor cytotoxicity in HEK293 cells - 0 hour (AID 1224869). Note: nearly all actives have a fitted effect of over 50% in size. The method in brief:
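Cytotoxicity was tracked continuously in HEK293 cells by a DNA-binding dye excluded from viable cells. Compounds were transferred in DMSO 5 h after seeding; fluorescence was recorded at intervals up to 40 h.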

Test [15] in a line: qHTS RealTime-Glo MT Cell Viability Assay in HepG2 cells - 40 hour (AID 1224870). Note: nearly all actives have a fitted effect of over 50% in size. Note: potency is the fitted concentration of half-maximal effect. The method in brief:
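HepG2 cells (600/well) mixed with RealTime-Glo MT reagent, settled 5 h at 37 C/5% CO2 before compound addition. Nonlytic NanoLuc luminescence from viable-cell prosubstrate reduction read repeatedly during 40 h treatment at 37 C.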

Test [16] concerns the target Nuclear receptor subfamily 1 group I member 3 (Homo sapiens) (UniProt Q14994). In words: qHTS assay to identify small molecule antagonists of the constitutive androstane receptor (CAR) signaling pathway (AID 1224838). Note: nearly all actives have a fitted effect of over 40% in size. Note: potency is the fitted concentration of half-maximal effect. The method in brief:
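Compounds were titrated across 15 concentrations onto HepG2 cells double-stably expressing hCAR and a CYP2B6-2.2kb reporter, together with 50 nM CITCO (final). After 24 h at 37 C, luciferase activity was measured by luminescence.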

The target is the same in test [17]. In words: qHTS assay to identify small molecule agonists of the constitutive androstane receptor (CAR) signaling pathway (AID 1224839).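 Note: HepG2 cells stably carrying human CAR and a CYP2B6 luciferase reporter; nearly all actives have a fitted effect of over 15% in size.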 In short, it runs like this: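 Readout: firefly luciferase luminescence via ONE-Glo. System: HepG2 double-stable for hCAR and CYP2B6-2.2kb. Conditions: 15-point compound titration, PK11195 at 0.75 uM final, 24 h incubation.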

Test [18] has as its target Thyrotropin receptor (Homo sapiens) (UniProt P16473). Description: qHTS assay to identify small molecule agonists of the thyroid stimulating hormone receptor (TSHR) signaling pathway (AID 1224843; calls by dose curve; note: nearly all actives have a fitted effect of over 45% in size). The method in brief:
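Steps: seed 800 TSHR-HEK293 cells per well; add test compound and hold 30 min at ambient temperature; dispense cAMP-d2 then anti-cAMP cryptate; incubate 1 h at ambient; measure fluorescence intensity.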

Test [19] in a line: qHTS assay to identify small molecule agonists of the hypoxia (HIF-1) signaling pathway - cell viability counter screen (AID 1224844; calls by dose curve; note: nearly all actives have a fitted effect of over 50% in size; note: potency is the fitted concentration of half-maximal effect). The method in brief: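 Tox21 10K compounds were added to HRE-bla ME-180 cells (0.5% dialyzed FBS) and incubated 17 hrs at 37C; ATP-based CellTiter-Glo luminescence then reported cell viability in the same wells.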
A short description of test [20]: qHTS assay to identify small molecule agonists of the estrogen related receptor signaling pathway with the pleiotropic PPARgamma coactivator (PGC) from Tox21 10K library (AID 1224842). Note: nearly all actives have a fitted effect of over 15% in size. The method in brief: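 PGC/ERR reporter cell line, 2,000 cells per well, incubated 6 h at 37 C before 23 nL compound in DMSO was added. After 18 h at 37 C, One-Glo luminescence read following 30 min at room temperature.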

The mark [21] stands for this setting: at 92.4 µM (top of the series) unless noted.
% is set by controls: 0 for no effect and ±100 for the full control effect.

Chain of Luciferin 4-monooxygenase (Photinus pyralis) (P08659 whole entry, looked up): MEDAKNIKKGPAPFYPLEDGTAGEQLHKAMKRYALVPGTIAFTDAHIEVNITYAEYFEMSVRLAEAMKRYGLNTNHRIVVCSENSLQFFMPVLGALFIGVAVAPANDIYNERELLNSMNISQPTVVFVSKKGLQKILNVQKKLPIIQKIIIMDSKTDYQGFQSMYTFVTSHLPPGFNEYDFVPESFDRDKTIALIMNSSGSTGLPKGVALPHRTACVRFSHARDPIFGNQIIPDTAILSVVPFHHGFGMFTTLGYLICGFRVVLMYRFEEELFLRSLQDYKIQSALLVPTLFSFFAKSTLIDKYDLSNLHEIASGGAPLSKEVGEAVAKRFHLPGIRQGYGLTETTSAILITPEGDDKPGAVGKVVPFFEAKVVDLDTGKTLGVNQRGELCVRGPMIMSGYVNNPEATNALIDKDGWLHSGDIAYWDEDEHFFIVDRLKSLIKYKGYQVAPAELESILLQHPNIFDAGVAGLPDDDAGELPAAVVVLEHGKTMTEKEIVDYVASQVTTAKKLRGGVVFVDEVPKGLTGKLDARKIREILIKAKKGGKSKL
Chain of Nuclear receptor subfamily 1 group I member 3 (Homo sapiens) (Q14994 whole entry, looked up): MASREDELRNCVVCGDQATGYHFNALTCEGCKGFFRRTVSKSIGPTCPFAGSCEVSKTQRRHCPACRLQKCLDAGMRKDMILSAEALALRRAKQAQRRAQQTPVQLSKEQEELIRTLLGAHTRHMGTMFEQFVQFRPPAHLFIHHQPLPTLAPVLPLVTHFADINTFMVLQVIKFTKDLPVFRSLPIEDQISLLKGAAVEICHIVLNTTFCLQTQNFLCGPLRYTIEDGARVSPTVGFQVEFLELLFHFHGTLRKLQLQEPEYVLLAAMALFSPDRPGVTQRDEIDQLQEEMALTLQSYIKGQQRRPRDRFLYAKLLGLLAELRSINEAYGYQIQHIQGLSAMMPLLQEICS
Chain of Thyrotropin receptor (Homo sapiens) (P16473 whole entry, looked up): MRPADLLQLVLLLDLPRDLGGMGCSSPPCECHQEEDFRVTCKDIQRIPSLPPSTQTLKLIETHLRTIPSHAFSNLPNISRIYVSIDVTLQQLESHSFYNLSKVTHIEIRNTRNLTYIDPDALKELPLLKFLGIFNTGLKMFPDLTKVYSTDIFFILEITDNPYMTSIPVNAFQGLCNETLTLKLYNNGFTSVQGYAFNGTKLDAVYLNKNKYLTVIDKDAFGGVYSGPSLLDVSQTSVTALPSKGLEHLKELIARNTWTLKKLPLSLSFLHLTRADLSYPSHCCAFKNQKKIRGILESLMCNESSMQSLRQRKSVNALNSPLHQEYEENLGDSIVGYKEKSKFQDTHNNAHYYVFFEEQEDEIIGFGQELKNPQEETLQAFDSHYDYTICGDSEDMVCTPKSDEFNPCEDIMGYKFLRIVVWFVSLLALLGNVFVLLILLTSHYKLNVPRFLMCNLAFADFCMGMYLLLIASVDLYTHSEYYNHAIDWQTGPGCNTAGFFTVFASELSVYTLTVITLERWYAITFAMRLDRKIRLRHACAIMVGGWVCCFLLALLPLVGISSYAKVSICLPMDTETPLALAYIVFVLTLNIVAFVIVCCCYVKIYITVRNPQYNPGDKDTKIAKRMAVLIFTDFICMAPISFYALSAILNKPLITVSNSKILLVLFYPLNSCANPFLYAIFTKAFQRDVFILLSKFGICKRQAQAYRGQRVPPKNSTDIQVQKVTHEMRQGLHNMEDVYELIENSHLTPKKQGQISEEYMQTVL

As for `N#CCc1ccc(Cl)cc1`, the Potency result in test [1], in test [2], in test [3], in [4], in test [5] and in test [6] was “inactive” in each case. The Potency result in test [7], in [9], in test [10], in [12], in [13] and in test [14] was “inactive” each time. In [15], the Potency entry is “inactive”. Further, the outcome in [8] was inactive. In addition, the activity change, positive = activation in test [11] (setting [21]) is 1.98% (inactive).
For the compound `CC(O)C#N` (stereo not drawn), the Potency entry in test [1], in [2], in [3], in test [17], in [5] and in test [18] was “inactive” each time. Moreover, the Potency result in test [19], in [7], in test [9], in test [12], in test [13] and in [14] was “inactive” in each case. In [16], the Potency is 30.6 µM (active). Besides, the compound was classed as inactive in test [8].
Regarding `O=C(CCl)C(Cl)Cl`, the Potency in [1] was 27.6 µM (active); in [3] it was 21.9 µM (active); in test [16], 13.8 µM (active); in [5] it was 24.6 µM (active); in [6] it was 61.7 µM (active); in [10] it was 43.7 µM (active). Moreover, in test [13], the Potency is 17.5 µM (active). Also, the Potency result in test [2], in [17], in [20], in test [9] and in [14] was “inactive” throughout. Further, the activity change, positive = activation in test [11] (setting [21]) was -73% (inactive).
Consider `N#CCCSCCC#N`, for which the Potency entry in test [1], in test [2], in [3], in [16], in test [17] and in test [5] was “inactive” each time. In addition, the Potency entry in test [18], in test [19], in test [9], in test [12], in [13] and in [14] was “inactive” throughout. Also, in test [8], the outcome was inactive.
In the case of `CC(C)C(=O)Cl`, the Potency entry in test [1], in [2], in test [3], in test [4], in test [5] and in test [20] was “inactive” each time. Besides, the Potency entry in [18], in [7], in test [9], in test [10], in [12] and in test [13] was “inactive” in each case. In addition, the Potency entry in [14] and in test [15] was “inactive” throughout. In test [8], the call was inactive. For the same compound, the activity change, positive = activation in test [11] (setting [21]) is -0.166% (inactive).
In the case of `Clc1ccc(COC(Cn2ccnc2)c2ccc(Cl)cc2Cl)cc1` (stereo not drawn), the Potency in test [1] was 45.3 µM (active) and 48.4 µM (active) and 26.6 µM (active); in test [3] it was 45.3 µM (active) and 54.3 µM (active); in [16], 54.3 µM (active) and 29.8 µM (active); in [5], 50.8 µM (active) and 54.3 µM (active); in test [19], 32.3 µM (active) and 34.5 µM (active) and inactive; in [9], 66.6 µM (active) and 56.4 µM (active). The Potency in test [10] was 20.2 µM (active) and 21.6 µM (active) and 18.8 µM (active); in test [12], 43.5 µM (active); in test [13], 18.2 µM (active) and 24.4 µM (active) and 9.52 µM (active); in test [15] it was 48.8 µM (active). Also, the Potency result in test [2], in [17], in test [18], in test [7] and in [14] was “inactive” each time. In addition, the activity change, positive = activation in test [11] (at 42.5 µM (top of the series)) is -55.4% (inactive); in [11] (at 92.4 µM (top of the series)) it was -77.5% (inactive) and -81.9% (inactive).
In the case of `CCC(C)c1cc(C(C)(C)C)cc(-n2nc3ccccc3n2)c1O` (stereo not drawn), the Potency result in test [1], in test [2], in test [3], in test [4], in [5] and in [6] was “inactive” throughout. Also, the Potency result in test [9], in test [10], in test [12], in test [13], in test [14] and in test [15] was “inactive” throughout. For the same compound, the Potency in test [19] was 19 µM (active). The result in test [8] was inactive. The activity change, positive = activation in test [11] (setting [21]) is -0.703% [at 42.5 µM] (inactive).
